Rab9 promoter act: activates the Rab9 promoter | Huh7 Rab9 promoter-luciferase reporter, luminescence, 24 h | AID 485297 | actives 2.8% (n = 320,000) | Potency, µM (top dose mostly 9.22 µM), without a hit: at the top dose activation, negative = inhibition, hits mostly activators; note: % of control where 0% means no effect; nearly all actives have a fitted effect of over 60% in size
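Cells were plated at 1500 per well in reduced-serum medium with 10% FBS and left 2 h. Compound in DMSO was then added for 24 h at 37 °C. Reporter signal was read by luminescence after 10 min with luciferase detection reagent.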
Luc counter: blocks Kinase-Glo luciferase, a counter-screen artifact; Q27757; Kinase-Glo luciferase, ATP luminescence, 8 min; Potency, µM (doses to about 38.3 µM), for inactives: at the top dose activity change, negative = inhibition, usual class: inhibitors; actives 0.28% (n = 200,000); AID 1379; note: % is set by controls: 0 for no effect and ±100 for the full control effect; nearly all actives have a fitted effect of over 60% in size
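Recombinant Kinase-Glo luciferase, 10 uM ATP (linear range), luciferin; imidazole pH 7.2 / KCl / MgCl2 / Tween / BSA buffer; 8 min RT; luminescence.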
NPC1 prom act: activates the NPC1 promoter. actives 2.4% (n = 320,000). Huh7 NPC1 promoter luciferase reporter, 24 h. Potency, µM (titrated, usually from 9.22 µM), inactives show at the highest dose activation, actives largely listed as activators; note: % of control where 0% means no effect; nearly all actives have a fitted effect of over 60% in size
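Huh7 reporter cells (NPC1 promoter driving luciferase) are dosed with compound for 24 h at 37 °C, 5% CO2; luciferase detection reagent is then added and luminescence measured after 10 min at ambient temperature.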
SMN2 splice up: enhancers of SMN2 splice variant expression. HEK293 SMN2-luciferase splicing reporter, luminescence, 30-36 h. Potency, µM (doses to about 46.1 µM), without a hit: at the highest dose activity change, positive = activation, usual class: activators. actives 2.8% (n = 210,000). AID 1458; note: % of control where 0% means no effect; nearly all actives have a fitted effect of over 55% in size
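qHTS luciferase splicing reporter: luminescence rises when SMN2 exon 7 is included in transfected HEK293 cells. Compound exposure lasted 30-36 h at 37C, with 4.5 mM final sodium butyrate as control, followed by a ONE-Glo read.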
ELG1 genotoxic: genotoxicity induction in ELG1-luciferase HEK293T cells; actives 1.3% (n = 330,000); HEK293T ELG1-luciferase reporter, luminescence, 16 h; Potency, µM (series often up to 46 µM), inactives show at the top dose activity change, positive = activation, actives largely listed as activators; AID 504466; note: % of control where 0% means no effect; nearly all actives have a fitted effect of over 60% in size
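Step 1: seed 2,000 HEK293T ELG1-luciferase cells per well. Step 2: add compound or DMSO, incubate 16 hr at 37 °C. Step 3: ONE-Glo, 30 min at room temperature, read luminescence.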
FLuc counter: counter-screen for miR-21 project: firefly luciferase inhibitors or activators. Potency, µM (series often up to 57.5 µM), without a hit: at the top dose activity change, negative = inhibition, usual class: inhibitors. purified FLuc, Km substrates, luminescence inhibition. P08659. actives 6.9% (n = 360,000);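 note: plate controls were vehicle for no effect and reference inhibitor for full effect; nearly all actives have a fitted effect of over 55% in size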
Target sequence (P08659 whole entry, looked up): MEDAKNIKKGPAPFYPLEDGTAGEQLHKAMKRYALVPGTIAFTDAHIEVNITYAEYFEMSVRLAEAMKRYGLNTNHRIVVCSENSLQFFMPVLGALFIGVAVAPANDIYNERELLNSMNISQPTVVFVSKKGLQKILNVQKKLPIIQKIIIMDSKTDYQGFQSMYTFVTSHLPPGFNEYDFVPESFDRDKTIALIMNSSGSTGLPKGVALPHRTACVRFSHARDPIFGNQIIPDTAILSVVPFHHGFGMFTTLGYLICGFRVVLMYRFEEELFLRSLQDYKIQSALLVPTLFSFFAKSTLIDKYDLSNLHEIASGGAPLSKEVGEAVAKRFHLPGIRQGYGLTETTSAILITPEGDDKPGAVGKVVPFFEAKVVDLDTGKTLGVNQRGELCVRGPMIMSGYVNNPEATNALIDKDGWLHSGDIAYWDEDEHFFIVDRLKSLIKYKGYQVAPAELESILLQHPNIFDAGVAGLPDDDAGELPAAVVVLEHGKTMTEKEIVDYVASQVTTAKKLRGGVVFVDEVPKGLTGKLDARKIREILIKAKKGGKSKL
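Biochemical qHTS of compounds, final roughly 60 µM downward over six points, against 10 nM purified firefly luciferase using Km concentrations of substrates (10 uM D-luciferin, 10 uM ATP) in Tris acetate pH 7.5 buffer; luminescence output.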
An asterisk follows results filed as active; ? = inconclusive; · = no result shown; [ ] = another dose, or the depositor's remark. Hits are enriched below; roughly 7.3% of the tested compounds scored in any of these assays. Calls come from the whole dose curve; as a rule, active = well fitted curve in the direction sought with a large enough effect; inconclusive = small, poorly fitted or top-dose-only effect, or another doubt; inactive = no such curve, though single readings can be large; an effect the other way counts as inactive or inconclusive. Potency is the fitted concentration of half-maximal effect.

SMILES	Rab9 promoter act	Luc counter	NPC1 prom act	SMN2 splice up	ELG1 genotoxic	FLuc counter
Cc1ccc(-c2noc(-c3ccccc3C(=O)NCc3ccco3)n2)cc1	16%	·	16%	·	6%	5.4µM*
Cc1n[nH]c(=S)n1/N=C/c1ccc(OCc2ccc(Cl)cc2)cc1	13%	-7%	15%	-6%	2%	19µM*
c1ccc(CN2CCC(=NNc3nc4ccccc4[nH]3)CC2)cc1	0%	-2%	-2%	5%	2%	19µM*
CCCCOC(=O)c1ccc(NC(C)=O)cc1	1%	5%	19%	15%	3%	?
COc1ccc(-c2ccc(=O)n(Cc3c(F)cccc3Cl)n2)cc1	-2%	·	3%	·	6%	?
Cc1cc(C(=O)N2CCc3c([nH]c4ccccc34)C2c2cccc(Cl)c2)nn1C (stereo not drawn)	-1%	-1%	1%	·	-11%	-10%
COc1ccc(/C=N/Nc2cc(C)nc3ccc(OC)cc23)c(OC)c1	3%	·	-2%	·	18%	21µM*
O=C(CSc1ccc(-c2ccccn2)nn1)Nc1cccc(F)c1	14%	·	7%	·	?	13µM*
Cn1c(=O)c2[nH]c(CS(=O)(=O)Cc3nc4c([nH]3)c(=O)n(C)c(=O)n4C)nc2n(C)c1=O	·	-2%[7.66 µM]	·	8%[9.22 µM]	·	·
O=C(Nc1ccc(-c2cn3ccccc3n2)cc1)c1ccco1	3.2µM*	10µM*	2.8µM*	11µM*	?	2.4µM*
N#C/C(=C\c1ccc(-c2cc(Cl)ccc2Cl)o1)C(=O)Nc1cccc2ncccc12	-17%[46.1 µM]	·	-5%[46.1 µM]	·	·	·
Cc1nn(-c2nc3ccccc3s2)c(N)c1-c1ccc(Cl)cc1	?	0%	?	11µM*	?	3µM*
Cc1ccc2[nH]c(-c3cccc(N)c3)cc2c1	2.2µM*	-2%	1.8µM*	14µM*	2.3µM*	4.8µM*
Cc1cc(C)c(Cn2c3ccccc3c3cnn(CC(=O)NCCc4ccccc4)c(=O)c32)c(C)c1	·	·	·	1%	·	5%
COc1cccc(C(=O)Nc2nc3nc(C)c(Cc4ccccc4)c(=O)n3[nH]2)c1	·	·	·	23%	·	?
Cc1cccc(OCC(=O)Nc2cccc(C(=O)Nc3ccccc3C(=O)O)c2)c1	-1%	-1%	1%	18%	-2%	?
O=C(CCNC(=O)c1ccccc1Cl)Nc1nc2ccccc2[nH]1	·	·	·	·	-1%	·
O=C(Nc1ccc(F)c(F)c1)c1ccccc1	?	·	?	·	21µM*	?
CCOc1ccc(/C=C2\SC(=S)N(CCCC(=O)NCCCN3CCOCC3)C2=O)cc1	-37%	·	-34%	·	-16%	9.5µM*
COC(=O)C[C@H]1c2ccccc2C2=C(C[C@@H](C)[C@H]3C(=O)NC(=O)[C@@H]23)N1C(=O)OC	·	-12%[7.66 µM]	·	9%[9.22 µM]	·	·
O=C(O)COc1ccc(/C=C/c2ccc3cccc([N+](=O)[O-])c3n2)cc1	0%	2%	10%	24%	10%	2.7µM*
Cc1ccc(C(=O)Nc2c(C(=O)NCc3ccc(Cl)cc3)sc3nc(C)cc(C)c23)cc1	·	·	·	10%	·	-2%
COC(=O)C(Cc1c[nH]c2ccccc12)NC(=O)c1ccc2nc[nH]c2c1 (stereo not drawn)	-2%	·	-3%	·	3%	2.4µM*
CCCOc1ccccc1-c1nc2c([nH]1)c(=O)[nH]c(=O)n2C	-1%	2%	-1%	28µM*	?	7%
O=C(CCNC(=O)c1ccc([N+](=O)[O-])cc1)NCCC1=CCCCC1	-3%	·	-5%	·	-3%	-2%
SMILES	Rab9 promoter act	Luc counter	NPC1 prom act	SMN2 splice up	ELG1 genotoxic	FLuc counter
C/C(N)=C(/C#N)C(=O)CSc1nnc(-c2ccccc2Br)o1	0.4µM*	-5%	0.45µM*	2.8µM*	2.6µM*	0.85µM*
COc1cccc(Cn2cccc(NC(=O)Nc3ccc(C#N)cc3)c2=O)c1	-3%	-3%	-15%	-60%	-3%	?
CCc1ccccc1NC(=O)Cn1c(=O)n(-c2ccc(C)c(C)c2)c(=O)c2oc3ccccc3c21	·	·	·	·	·	-2%
Nc1nc(-c2ccc(Cl)cc2)nnc1-c1ccc(Br)cc1	1.1µM*	-3%	1.8µM*	·	?	?
CC(=O)c1c(C)[nH]c(C(=O)Nc2ccc(Cl)cc2F)c1C	2.8µM*	·	1.8µM*	·	?	9.5µM*
O=C(CN1C(=O)c2ccccc2S1(=O)=O)c1ccc2c(c1)OCCO2	-47%	·	-37%	·	-12%	5.4µM*
O=C(NCCC1=CCCCC1)c1cnc2n(c1=O)CCS2	?	-1%	?	11µM*	?	?
COc1ccc(OCc2cc(C(=O)N(Cc3nccn3C)C(C)C)no2)c2ccccc12	3.2µM*	·	?	·	13%	13µM*
CC(=O)Nc1ccc(NC(=O)Nc2ccccc2C)cc1	4%	-10%	11%	·	3%	?
CCN(CC)S(=O)(=O)c1ccc(-c2cn3cc(Cl)ccc3n2)cc1	20%	·	18%	·	6%	?
Cc1ccc2[nH]c(CSc3nnc(NC(=O)COc4ccccc4C)s3)cc(=O)c2c1	·	·	·	·	·	-18%
CCOC(=O)c1c(NC(=O)c2cc3nc(-c4ccccc4)cc(C(F)(F)F)n3n2)sc2c1CCC(C)C2 (stereo not drawn)	·	·	·	·	·	-2%
c1ccc(-n2ncc3c(NC4CCCC4)ncnc32)cc1	·	·	·	·	·	4.8µM*
COc1cc(C(=O)Nc2ccc(C(F)(F)F)cc2)ccc1OCC(=O)N1CCOCC1	20%	·	17%	·	0%	6.7µM*
Cc1ccc(CNc2ncnc3c2cnn3-c2ccc(Cl)cc2)cc1	·	·	·	·	·	-7%
CC(=O)Nc1cccc(NC(=O)Nc2cccc3ccccc23)c1	1%	·	-3%	·	-2%	-9%
CCc1ccc(S(=O)(=O)c2cnc3ccc(OC)cc3c2N2CCCC(C)C2)cc1 (stereo not drawn)	·	·	·	-21%	·	-9%
COc1cccc(Cn2cccc(NC(=O)NCc3ccccc3)c2=O)c1	0%	·	0%	·	0%	21µM*
COc1ccc2cc(-c3ccccc3F)ncc2c1	?	·	1.4µM*	·	?	0.95µM*
CN(C)c1ccc(/C=C/C(=O)c2cccc(Br)c2)cc1	26%	-7%	23%	-1%	2%	3µM*
COc1ccc(/C(N)=N/OC(=O)CCc2ccccc2)cc1OC	-1%	0%	1%	3%	5%	-14%
Cc1ccc(-n2c(C)cc(/C=N/NC(=O)c3ccc(CN4CCOCC4)cc3)c2C)cc1	-1%	-2%	-3%	-32%	-7%	15µM*
CS(=O)(=O)N(CC(=O)Nc1ccc2c(c1)OCO2)c1ccc(Cl)cc1	23%	0%	26%	0%	10%	?
Cc1cccc(NC(=O)c2ccoc2C)n1	27%	?	18%	18µM*	?	?
CCc1ccc(S(=O)(=O)c2nnn3c2nc(NCc2cccc(OC)c2)c2cc(Cl)ccc23)cc1	·	·	·	2%	·	1%
CCn1nc(C)c(Br)c1-c1nc(CS(=O)(=O)c2ccsc2)no1	8%	·	12%	·	3%	-18%
